# Reference: PubChem BioAssay (NCATS)
# Where “and” joins values, the source holds several entries; their conditions need not be identical. Equal entries are not always repeated. A number with no mark means an inactive call. Records with an inconclusive call do not appear. A call without a number means that no potency is given here. Calls of active or inactive are those of the source. Unless noted, calls follow the shape of the dose curve; as a rule, active = well fitted curve in the direction sought with a large enough effect; inconclusive = small, poorly fitted or top-dose-only effect, or another doubt; inactive = no such curve, though single readings can be large; an effect the other way counts as inactive or inconclusive.
# Key:
# [1] = tested on: NIH3T3; assay: qHTS assay to identify novel small-molecules to repurpose for Merkel cell carcinoma treatment (AID 1296009); details: MCC and control cell lines, CellTiter-Glo viability, 72 h; at 44.8 µM (top of the series) unless noted; also: nearly all actives have a fitted effect of over 60% in size
# Outline: (§1)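 CellTiter-Glo luminescence after 72 hr compound exposure at 37 degree celsius gave cell viability. Libraries NPC and MIPE were run as 8- and 11-point dose responses; RLUs normalized to DMSO (negative) and no-cell (cytotoxicity) controls.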
# [2] = tested on: UISO; assay: as above; details: MCC and control cell lines, CellTiter-Glo viability, 72 h; series mostly up to 46 µM
# Outline: as §1
# [3] = tested on: WaGa; assay: as above; details: MCC and control cell lines, CellTiter-Glo viability, 72 h; series mostly up to 46 µM
# Outline: as §1
# [4] = tested on: C33A; assay: Primary qHTS to identify gynecologic anti-cancer compounds using libraries of approved drugs and bioactive compounds (AID 1345084); details: Gynecologic cancer cell panel viability, ATPlite luminescence, 48 h; series mostly up to 57.5 µM; also: nearly all actives have a fitted effect of over 55% in size
# Outline: (§2)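 Five-point cytotoxicity, 48 h drug exposure at 37 C, 5% CO2, on cells seeded 16 h beforehand. ATP content read by ATPlite luminescence.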
# [5] = tested on: CAOV3; assay: as above; details: Gynecologic cancer cell panel viability, ATPlite luminescence, 48 h; series mostly up to 57.5 µM
# Outline: as §2
# [6] = tested on: CASKI; assay: as above; details: Gynecologic cancer cell panel viability, ATPlite luminescence, 48 h; series mostly up to 57.5 µM
# Outline: as §2
# [7] = tested on: Es-2; assay: as above; details: Gynecologic cancer cell panel viability, ATPlite luminescence, 48 h; series mostly up to 57.5 µM
# Outline: as §2
# [8] = tested on: HeLa; assay: as above; details: Gynecologic cancer cell panel viability, ATPlite luminescence, 48 h; series mostly up to 57.5 µM
# Outline: as §2
# [9] = tested on: Hek293T; assay: as above; details: Gynecologic cancer cell panel viability, ATPlite luminescence, 48 h, control line for the selectivity index; series mostly up to 57.5 µM
# Outline: as §2
# [10] = tested on: JEG-3; assay: as above; details: Gynecologic cancer cell panel viability, ATPlite luminescence, 48 h; series mostly up to 57.5 µM
# Outline: as §2
# [11] = tested on: OV90; assay: as above; details: Gynecologic cancer cell panel viability, ATPlite luminescence, 48 h; series mostly up to 57.5 µM
# Outline: as §2
# [12] = tested on: PA-1; assay: as above; details: Gynecologic cancer cell panel viability, ATPlite luminescence, 48 h; series mostly up to 57.5 µM
# Outline: as §2
# [13] = tested on: SKOV3; assay: as above; details: Gynecologic cancer cell panel viability, ATPlite luminescence, 48 h; series mostly up to 57.5 µM
# Outline: as §2
# [14] = tested on: Tov-21-G; assay: as above; details: Gynecologic cancer cell panel viability, ATPlite luminescence, 48 h; series mostly up to 57.5 µM
# Outline: as §2
# [15] = tested on: Tov112D; assay: as above; details: Gynecologic cancer cell panel viability, ATPlite luminescence, 48 h; series mostly up to 57.5 µM
# Outline: as §2
# [16] = Drug repurposing screens with cells derived from glioblastoma tumor samples (AID 1345199); details: GBM patient neurospheres viability, ATP luminescence, 48 h; also: nearly all actives have a fitted effect of over 40% in size; also: potency is read from the fitted curve at half-maximal effect
# Outline: (§3)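 Primary testing used CD133+ neurospheres from four GBM patients, seven concentrations, 48 h exposure and ATP-based viability; confirmation added three slower-growing patient lines.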
# [17] = tested on: astro; assay: as above; details: viability, ATP luminescence, 48 h; series mostly up to 45.9 µM
# Outline: as §3
# [18] = biological target: Nuclear receptor subfamily 1 group I member 2 (Rattus norvegicus) (UniProt Q9R1A7); assay: qHTS assay for small molecule activators of the rat pregnane X receptor (rPXR) signaling pathway (AID 651751; call rule not given here); details: rPXR reporter cells, luciferase (One-Glo), 24 h
# [19] = qHTS assay for small molecule activators of the human pregnane X receptor (PXR) signaling pathway (AID 720659; call rule not given here)
# [20] = at 45.9 µM (top of the series), tumour line B
# [21] = at 45.9 µM (top of the series), tumour line D
# [22] = at 46 µM (top of the series), tumour line A
# Chain of Nuclear receptor subfamily 1 group I member 2 (Rattus norvegicus) (Q9R1A7 whole entry, looked up): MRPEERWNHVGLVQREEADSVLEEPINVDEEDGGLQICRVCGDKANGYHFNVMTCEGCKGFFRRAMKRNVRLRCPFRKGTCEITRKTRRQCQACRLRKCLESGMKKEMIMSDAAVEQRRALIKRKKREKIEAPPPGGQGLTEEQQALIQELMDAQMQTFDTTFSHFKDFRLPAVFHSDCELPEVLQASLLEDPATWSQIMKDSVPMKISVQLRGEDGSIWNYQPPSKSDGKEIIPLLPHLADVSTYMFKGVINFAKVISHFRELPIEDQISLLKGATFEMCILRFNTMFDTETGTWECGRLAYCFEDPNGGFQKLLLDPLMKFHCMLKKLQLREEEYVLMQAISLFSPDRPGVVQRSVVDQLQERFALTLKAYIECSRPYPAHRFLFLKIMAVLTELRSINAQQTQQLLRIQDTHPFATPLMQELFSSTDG
smiles,measurement,setting,value
Clc1ccccc1N1CCNCC1,outcome,[1],inactive
same,Potency,[2],inactive
same,Potency,[3],inactive
same,Potency,[4],inactive
same,outcome,[5],inactive
same,outcome,[6],inactive
same,Potency,[7],inactive
same,Potency,[8],inactive
same,outcome,[9],inactive
same,outcome,[10],inactive
same,Potency,[11],inactive
same,Potency,[12],inactive
same,outcome,[13],inactive
same,Potency,[14],inactive
same,Potency,[15],inactive
CC(C)NC(C)C,outcome,[1],inactive
same,Potency,[2],inactive
same,Potency,[3],inactive
same,Potency,[4],inactive
same,outcome,[6],inactive
same,Potency,[7],inactive
same,Potency,[8],inactive
same,outcome,[9],inactive
same,outcome,[10],inactive
same,Potency,[11],inactive
same,Potency,[12],inactive
same,outcome,[13],inactive
same,Potency,[14],inactive
same,Potency,[15],inactive
same,"activity, negative = cell killing",[16]; [20],6.4%
same,"activity, negative = cell killing",[16]; [21],4.87%
same,"activity, negative = cell killing",[16]; [22],1.87%
same,Potency,[17],inactive
same,max response,[18],7.26%
same,outcome,[19],inactive
O=C(CCCN1CCC2(CC1)C(=O)NCN2c1ccccc1)c1ccc(F)cc1,outcome,[1],inactive
same,Potency,[2],inactive
same,Potency,[3],inactive
same,Potency,[4],inactive
same,outcome,[5],inactive
same,outcome,[6],inactive
same,Potency,[7],inactive
same,Potency,[8],inactive
same,outcome,[9],inactive
same,outcome,[10],inactive
same,Potency,[12],inactive
same,outcome,[13],inactive
same,Potency,[14],inactive
same,Potency,[15],inactive
same,Potency,[16]; tumour line A,2.24 µM (active)
same,Potency,[16]; tumour line D,12.6 µM (active)
same,Potency,[17],inactive
CCc1cc2c(s1)-n1c(C)nnc1CN=C2c1ccccc1Cl,outcome,[1],inactive
same,Potency,[2],inactive
same,Potency,[3],inactive
same,Potency,[4],inactive
same,outcome,[5],inactive
same,outcome,[6],inactive
same,Potency,[7],inactive
same,Potency,[8],inactive
same,outcome,[9],inactive
same,outcome,[10],inactive
same,Potency,[11],inactive
same,Potency,[12],inactive
same,outcome,[13],inactive
same,Potency,[14],inactive
same,Potency,[15],inactive
same,"activity, negative = cell killing",[16]; [20],-22.1%
same,"activity, negative = cell killing",[16]; [21],-8.05%
CC(C)(N)Cc1ccccc1Cl,Potency,[2],inactive
same,Potency,[3],inactive
same,Potency,[4],inactive
same,outcome,[5],inactive
same,outcome,[6],inactive
same,Potency,[7],inactive
same,Potency,[8],inactive
same,outcome,[9],inactive
same,outcome,[10],inactive
same,Potency,[11],inactive
same,Potency,[12],inactive
same,outcome,[13],inactive
same,Potency,[14],inactive
same,Potency,[15],inactive
COc1cccc([C@@]2(O)CCCC[C@@H]2CN(C)C)c1,outcome,[1],inactive
same,Potency,[2],inactive
same,Potency,[3],inactive
same,Potency,[4],inactive
same,outcome,[6],inactive
same,Potency,[7],inactive
same,Potency,[8],inactive
same,outcome,[9],inactive
same,outcome,[10],inactive
same,Potency,[11],inactive
same,Potency,[12],inactive
same,outcome,[13],inactive
same,Potency,[14],inactive
same,Potency,[15],inactive
same,"activity, negative = cell killing",[16]; [20],-5.81%
same,"activity, negative = cell killing",[16]; [21],6.21%
same,"activity, negative = cell killing",[16]; [22],-29.2%
Clc1cccc(SC2CCNCC2)n1,Potency,[2],inactive
same,Potency,[3],inactive
same,Potency,[4],inactive
same,outcome,[5],inactive
same,outcome,[6],inactive
same,Potency,[7],inactive
same,Potency,[8],inactive
same,outcome,[9],inactive
same,outcome,[10],inactive
same,Potency,[11],inactive
same,Potency,[12],inactive
same,outcome,[13],inactive
same,Potency,[14],inactive
same,Potency,[15],inactive
same,Potency,[17],35.5 µM (active)
CNC(C)(C)Cc1ccccc1,Potency,[2],inactive
same,Potency,[3],inactive
same,Potency,[4],inactive
same,outcome,[5],inactive
same,outcome,[6],inactive
same,Potency,[7],inactive
same,Potency,[8],inactive
same,outcome,[9],inactive
same,outcome,[10],inactive
same,Potency,[11],inactive
same,Potency,[12],inactive
same,outcome,[13],inactive
same,Potency,[14],inactive
same,Potency,[15],inactive
same,"activity, negative = cell killing","[16]; at 21.2 µM (top of the series), tumour line B",-7.53%
same,"activity, negative = cell killing","[16]; at 21.2 µM (top of the series), tumour line D",-8.31%
same,"activity, negative = cell killing","[16]; at 21.3 µM (top of the series), tumour line A",-29.6%
same,Potency,[17],inactive
C#C[C@]1(O)CC[C@H]2[C@@H]3CCC4=CC(=O)CC[C@]4(C)[C@H]3CC[C@@]21C,Potency,[2],inactive
same,Potency,[3],inactive
same,Potency,[4],inactive
same,outcome,[5],inactive
same,outcome,[6],inactive
same,Potency,[7],inactive
same,Potency,[8],inactive
same,outcome,[9],inactive
same,outcome,[10],inactive
same,Potency,[11],inactive
same,Potency,[12],inactive
same,outcome,[13],inactive
same,Potency,[14],inactive
same,Potency,[15],inactive
same,"activity, negative = cell killing",[16]; [20],-23.4% and -19.6%
same,"activity, negative = cell killing",[16]; [21],-13.1% and -15.3%
same,"activity, negative = cell killing",[16]; [22],-19.9%
same,Potency,[17],inactive
O=P1(N(CCCl)CCCl)NCCCO1 (configuration not stated),Potency,[2],inactive
same,Potency,[3],inactive
same,Potency,[4],inactive
same,outcome,[5],inactive
same,outcome,[6],inactive
same,Potency,[7],inactive
same,Potency,[8],inactive
same,outcome,[9],inactive
same,outcome,[10],inactive
same,Potency,[11],inactive
same,Potency,[12],inactive
same,Potency,[14],inactive
same,Potency,[15],inactive
same,"activity, negative = cell killing",[16]; [20],-0.921%
same,"activity, negative = cell killing",[16]; [21],1.42%
same,Potency,[17],inactive
same,max response,[18],6.19% and -0.989%
same,outcome,[19],inactive
Cc1ncsc1CCCl,Potency,[2],inactive
same,Potency,[3],inactive
same,Potency,[4],inactive
same,outcome,[5],inactive
same,outcome,[6],inactive
same,Potency,[7],inactive
same,Potency,[8],inactive
same,outcome,[9],inactive
same,outcome,[10],inactive
same,Potency,[11],inactive
same,Potency,[12],inactive
same,outcome,[13],inactive
same,Potency,[14],inactive
same,Potency,[15],inactive
same,"activity, negative = cell killing",[16]; [20],-10.2%
same,"activity, negative = cell killing",[16]; [21],-8.99%
same,"activity, negative = cell killing",[16]; [22],4.91%
Nc1nc(N)nc(NC2CC2)n1,Potency,[2],inactive
same,Potency,[3],inactive
same,Potency,[4],inactive
same,outcome,[5],inactive
same,outcome,[6],inactive
same,Potency,[7],inactive
same,Potency,[8],inactive
same,outcome,[9],inactive
same,outcome,[10],inactive
same,Potency,[11],inactive
same,Potency,[12],inactive
same,outcome,[13],inactive
same,Potency,[14],inactive
same,Potency,[15],inactive
same,"activity, negative = cell killing",[16]; [20],-5.44%
same,"activity, negative = cell killing",[16]; [21],-12.5%
same,max response,[18],2.97%
same,outcome,[19],inactive
Nc1ccccc1,Potency,[2],inactive
same,Potency,[3],inactive
same,Potency,[4],inactive
same,outcome,[5],inactive
same,outcome,[6],inactive
same,Potency,[7],inactive
same,Potency,[8],inactive
same,outcome,[9],inactive
same,outcome,[10],inactive
same,Potency,[11],inactive
same,Potency,[12],inactive
same,outcome,[13],inactive
same,Potency,[14],inactive
same,Potency,[15],inactive
same,"activity, negative = cell killing",[16]; [20],-4.34%
same,"activity, negative = cell killing",[16]; [21],-2.5%
same,"activity, negative = cell killing",[16]; [22],-28.7%
same,Potency,[17],inactive
same,max response,[18],-4.01%
same,outcome,[19],inactive
O=c1[nH]oc2c1CCNC2,Potency,[2],inactive
same,Potency,[3],inactive
same,Potency,[4],inactive
same,outcome,[5],inactive
same,outcome,[6],inactive
same,Potency,[7],inactive
same,Potency,[8],inactive
same,outcome,[9],inactive
same,outcome,[10],inactive
same,Potency,[11],inactive
same,Potency,[12],inactive
same,outcome,[13],inactive
same,Potency,[14],inactive
same,Potency,[15],inactive
same,"activity, negative = cell killing",[16]; [20],-19.5%
same,"activity, negative = cell killing",[16]; [21],-5.63%
same,"activity, negative = cell killing",[16]; [22],-27.4%
same,Potency,[17],inactive
